Measurements published in the supplement of paper PMC3334620.
Over roughly 33,000 sequences, “E-score (-0.5 to 0.5)” has its median near -0.012; the highest 2% begin near 0.29. The list comes from a sample in which the highest values are over-represented; it also holds similar and randomly drawn sequences.

Target: T1, Ybr033w (UniProt P38073)
T1 sequence: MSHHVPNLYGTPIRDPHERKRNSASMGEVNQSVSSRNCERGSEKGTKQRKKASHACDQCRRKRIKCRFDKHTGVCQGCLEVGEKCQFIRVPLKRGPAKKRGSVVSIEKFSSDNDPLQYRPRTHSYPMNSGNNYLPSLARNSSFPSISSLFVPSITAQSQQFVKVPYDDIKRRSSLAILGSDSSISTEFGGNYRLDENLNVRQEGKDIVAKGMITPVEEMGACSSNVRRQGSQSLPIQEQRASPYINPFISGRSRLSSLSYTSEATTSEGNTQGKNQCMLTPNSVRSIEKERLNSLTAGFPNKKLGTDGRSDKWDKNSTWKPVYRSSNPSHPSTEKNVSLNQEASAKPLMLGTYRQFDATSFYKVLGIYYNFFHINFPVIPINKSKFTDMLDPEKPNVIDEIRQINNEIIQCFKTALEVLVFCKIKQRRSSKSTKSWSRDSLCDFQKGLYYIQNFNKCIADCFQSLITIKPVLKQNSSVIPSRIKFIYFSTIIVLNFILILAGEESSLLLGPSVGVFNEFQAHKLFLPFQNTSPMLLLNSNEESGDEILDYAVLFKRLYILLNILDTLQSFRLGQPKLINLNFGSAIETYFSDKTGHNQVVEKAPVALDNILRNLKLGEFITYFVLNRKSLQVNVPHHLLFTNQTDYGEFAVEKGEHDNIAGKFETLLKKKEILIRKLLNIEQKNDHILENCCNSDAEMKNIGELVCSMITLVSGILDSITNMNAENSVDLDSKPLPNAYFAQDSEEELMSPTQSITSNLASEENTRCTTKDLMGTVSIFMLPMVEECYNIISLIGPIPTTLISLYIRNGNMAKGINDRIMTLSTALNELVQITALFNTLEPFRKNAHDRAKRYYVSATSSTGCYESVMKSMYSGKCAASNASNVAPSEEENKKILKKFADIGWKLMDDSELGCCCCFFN
Experiment: PBM E-score (8-mer binding enrichment) (E-score (-0.5 to 0.5)); higher = stronger / more preferred TF binding
Conditions: protein concentration: 200 nM; construct: GST-full length
Summary of the method: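 Universal all-10-mer Agilent arrays, fresh or stripped once, were converted to double-stranded form by primer extension. GST-tagged yeast transcription factors from PURExpress in vitro transcription/translation, full-length or DNA-binding domain only, were applied at about 100-200 nM and detected with fluorescent anti-GST. After masliner normalisation, the Universal PBM Analysis Suite scored each ungapped eight-base word together with its reverse complement by E-score.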

Sequence | PBM E-score
CTGGATAA | 0.316
GAAAATCC | 0.308
AAAAGACA | 0.292
ATTTTCTC | 0.201
TATTGTGA | 0.105
AGATTAAC | 0.199
TCTATTCA | 0.167
AGTTGGAA | 0.124
ATCTTTAA | 0.299
AACATAAT | 0.295
ATTATCCC | 0.321
AAACTTAA | 0.259
ATTTTACG | 0.328
ACGAATAT | 0.295
ATTTCCGA | 0.247
TAAATACA | 0.229
CAAAAAAC | 0.146
TAAATTAA | 0.283
ACATGATA | 0.32
ATTAAGCC | 0.0562
ATTATTCG | 0.328
AAAAATTC | 0.228
CGTAGTCA | -0.186
GTCCAGAC | -0.308
AATTATAA | 0.253

Sequence | PBM E-score
ATTTGTTC | 0.44
ATAAACAC | 0.241
CTAAACAA | 0.112
GTTATTTA | 0.258
AAAATCAT | 0.31
AAGTATAT | 0.302
TTAATAAA | 0.381
AGTTACCG | 0.0592
AAATTAAT | 0.314
AAGCCATA | 0.0179
CAACCACA | 0.0032
ACCCTTCC | -0.0151
GTAAATTA | 0.193
CAATTGCC | 0.0461
GATTAACC | 0.195
ACGCCCCT | -0.389
TAAACTAA | 0.271
ACGGAATC | 0.113
CTCTGCGC | -0.118
CCGGAAGC | 0.0751
GGTATACA | 0.00479
GAAAGCGA | 0.101
CGAATTCA | -0.00151
GTTTAATA | 0.264
CATATTCC | 0.0424

Sequence | PBM E-score
AGGAATAT | 0.353
ACCCAGGC | -0.0962
AGCACACA | -0.0313
AAGATATA | 0.323
CCTTACCA | -0.00851
AATTTAAG | 0.211
CCAAGTCA | -0.0141
GAATAACA | 0.367
CAGTAATA | 0.317
GAAACTTC | 0.112
CACAGAGC | -0.121
ATGTGGCG | -0.018
ATTTAATG | 0.244
CACGCGCG | -0.0876
GACATATA | 0.185
CAATACTA | 0.143
CTGTTCTA | -0.094
CTATTTCC | 0.276
ATTACTGA | 0.169
GTACCATA | 0.00958
AATCTCAA | 0.0508
GATGTCAA | 0.0645
CCGAATAC | 0.105
ACTATCCC | -0.24
TAATATTA | 0.342

Sequence | PBM E-score
ACTACTAT | 0.328
AATCTGGG | 0.00147
AATCTATA | 0.297
CATACAAA | 0.246
GCGAACAA | 0.183
ATTACTCG | 0.132
ATACTTTA | 0.23
CATTCCGA | 0.15
ACTCAGAA | 0.11
CATATAAA | 0.174
GCCCATCA | -0.178
CTATATCC | 0.159
GCAAAACA | 0.0364
CTTCATTA | 0.291
AAAAAAAA | 0.353
GGAAAACA | 0.17
AAGCAACA | 0.117
CAAAGTAA | 0.186
GAGCGCAA | -0.0711
ATATAGGG | -0.00433
CTTGCATC | -0.144
TAGCTTGA | -0.0114
ACATAAAT | 0.149
ATATATTA | 0.306
TATAAAAA | 0.253

Sequence | PBM E-score
TTCTAGAA | 0.102
GTCCGGAA | 0.19
GAGAGTCA | -0.0369
AAATATAT | 0.339
AGAAGACG | 0.123
AGGATTTA | 0.228
CGCTCTAA | -0.0524
GCATTCAC | 0.216
CATCTCAA | 0.119
ACAAGTTA | 0.185
ACCTACAG | 0.0954
CCTAATAA | -0.0059
CAAAATAG | 0.0554
ACAATATG | 0.199
ATGCGTGG | -0.346
AATATTAG | 0.228
ATGATTCC | 0.336
AAATTCCA | 0.258
CCAAAAAA | 0.332
ACGGATCA | 0.236
ACTGTGCA | 0.031
CCATATTA | 0.146
AAACTTAT | 0.379
AGCTAGAG | -0.0778
CACCGTGG | -0.311

Sequence | PBM E-score
GTCCAGAA | -0.051
AAAAGCCA | 0.3
AGGGGAAG | -0.272
AACTGAGA | 0.0375
AAGCGACG | -0.285
AATTTCTC | 0.299
GTAGTAAA | 0.188
AATTAAGA | 0.171
AGCACTTC | 0.0586
ACCGCACT | -0.0787
AGCGCTTC | 0.016
TCAGAGCA | -0.114
ATATTTCG | 0.269
ATTTATTG | 0.0954
AAAGATTA | 0.203
AGCCCAAT | -0.125
ATAATTAA | 0.414
CATTGAAA | 0.29
ATATGAGC | -0.0174
ACTTACCA | 0.0956
AAGGGAGA | -0.166
CATAAAAC | 0.0263
GGACCAGA | -0.0563
GACTACTA | 0.122
ATTCCGAC | 0.157

Sequence | PBM E-score
AATATTGA | 0.329
CTTTAATC | 0.145
CAATGATA | 0.126
CAATATTA | 0.27
ACAACTGT | 0.106
ATCAGAAA | 0.044
CAAAAGTA | 0.16
CTCTATTA | 0.152
CCGGAATA | 0.412
AGATCAAC | 0.0509
AGTTTTCC | 0.216
GGTTAAGA | 0.0725
AATAGGAC | 0.0355
AGGATCAC | -0.0786
ATCGCTAA | 0.0959
AAAAGTAT | 0.13
AATAGGAG | -0.253
AATTTTAC | 0.282
ATTTATTA | 0.293
AGTTATTA | 0.173
ATAGATTA | 0.329
ACATTCCC | 0.0614
